Activity calls are given as the source filed them.
Tests used:
[1] = compounds binding Alexa647 anti-His antibody – biochemical, small-molecule microarray, 635 nm fluorescence, artefact control for SMM control protein annotation, primary screen (AID 1128); conditions: higher = more signal;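 also: score merges feature fluorescence with signal-to-noise for each printed compound spot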
[2] = tested on: Human papillomavirus type 1a E7 protein (residues 1-88); experiment: HPV1a E7 small-molecule binders, primary screen, biochemical, small-molecule microarray, residues 1-88, 635 nm (AID 1129); conditions: small-molecule microarray binding, fluorescence 635 nm; higher = more signal
[3] = molecular target: Focal adhesion kinase 1 (Homo sapiens) (UniProt Q05397); experiment: PTK2 protein binding on printed compound slides – biochemical, small-molecule microarray, 635/667 nm fluorescence, BSA, DTT, primary screen (AID 1130); conditions: 635 nm fluorescence, higher = more signal;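 also: composite of spot emission at 667 nm and signal to noise over triplicate slides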
[4] = tested on: Fibrinogen (Alexa647-labelled); experiment: Alexa647-fibrinogen binding to printed small molecules – biochemical, small-molecule microarray, 635/667 nm fluorescence, artefact control for SMM control-protein annotation, profiling panel (AID 1131); conditions: fibrinogen-A647 binding fluorescence, higher = more signal;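 also: z-score merges 667 nm fluorescence with per-spot signal-to-noise over triplicate slides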
[5] = molecular target: Follistatin (Homo sapiens) (UniProt P19883); experiment: FST protein binding to printed compounds – biochemical, small-molecule microarray, 635/667 nm fluorescence, primary screen (AID 1132); conditions: 635 nm fluorescence, higher = more signal
[6] = molecular target: Fibroblast growth factor 2 (Homo sapiens) (UniProt P09038); experiment: basic fibroblast growth factor binding to printed compounds – biochemical, small-molecule microarray, 635/667 nm fluorescence, primary screen (AID 1133); conditions: FGF2, fluorescence 635/667, higher = more signal
[7] = JC-1 mitochondrial potential readout, lung cancer cells – cell-based, A549, JC-1 fluorescence, basal, 24 h, 100 nL, profiling panel (AID 1138); conditions: higher = more signal;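 also: A549 lung adenocarcinoma cells under basal conditions with no added stimulus; test concentration not given here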
Lefty1 = Lefty1 protein binding to printed compounds – biochemical, small-molecule microarray, 635/667 nm fluorescence, primary screen (AID 1139); conditions: fluorescence 635/667, higher = more signal
[8] = tested on: wheat germ agglutinin (Triticum aestivum), Alexa647-labelled; experiment: Alexa647-WGA lectin binding to printed small molecules – biochemical, small-molecule microarray, 635/667 nm fluorescence, artefact control for SMM control-protein annotation, profiling panel (AID 1140); conditions: WGA-A647 binding, 635 nm fluorescence, higher = more signal;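 also: score merges 667 nm feature emission with signal to noise over triplicate slides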
[9] = molecular target: Luciferin 4-monooxygenase (Photinus pyralis) (UniProt P08659); experiment: inhibition of purified Photinus pyralis luciferase – biochemical, luminescence, purified enzyme, 2006 set, primary screen (AID 1141); conditions: purified firefly luciferase, SteadyGlo luminescence, 30 min; higher = more signal, called active from +8 up or from −8 down;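 also: cell-free assay with purified firefly luciferase at 100 ng per well in PBS; test concentration not given here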
Sequence of Luciferin 4-monooxygenase (Photinus pyralis) (P08659 whole entry, looked up): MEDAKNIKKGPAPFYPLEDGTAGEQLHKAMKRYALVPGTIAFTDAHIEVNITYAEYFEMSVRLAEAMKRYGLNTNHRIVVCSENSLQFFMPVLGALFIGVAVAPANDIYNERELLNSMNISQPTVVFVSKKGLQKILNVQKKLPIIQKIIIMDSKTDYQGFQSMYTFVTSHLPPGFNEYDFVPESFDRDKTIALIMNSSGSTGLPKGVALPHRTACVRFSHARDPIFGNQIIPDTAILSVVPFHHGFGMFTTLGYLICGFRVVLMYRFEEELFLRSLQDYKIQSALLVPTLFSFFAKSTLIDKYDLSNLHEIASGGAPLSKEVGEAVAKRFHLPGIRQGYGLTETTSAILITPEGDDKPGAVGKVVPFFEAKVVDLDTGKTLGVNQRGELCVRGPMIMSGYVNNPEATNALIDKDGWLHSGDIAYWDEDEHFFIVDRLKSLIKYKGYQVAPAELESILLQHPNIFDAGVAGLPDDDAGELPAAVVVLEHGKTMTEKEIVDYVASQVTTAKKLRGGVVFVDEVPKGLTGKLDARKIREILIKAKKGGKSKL

Sequence of Focal adhesion kinase 1 (Homo sapiens) (Q05397 whole entry, looked up): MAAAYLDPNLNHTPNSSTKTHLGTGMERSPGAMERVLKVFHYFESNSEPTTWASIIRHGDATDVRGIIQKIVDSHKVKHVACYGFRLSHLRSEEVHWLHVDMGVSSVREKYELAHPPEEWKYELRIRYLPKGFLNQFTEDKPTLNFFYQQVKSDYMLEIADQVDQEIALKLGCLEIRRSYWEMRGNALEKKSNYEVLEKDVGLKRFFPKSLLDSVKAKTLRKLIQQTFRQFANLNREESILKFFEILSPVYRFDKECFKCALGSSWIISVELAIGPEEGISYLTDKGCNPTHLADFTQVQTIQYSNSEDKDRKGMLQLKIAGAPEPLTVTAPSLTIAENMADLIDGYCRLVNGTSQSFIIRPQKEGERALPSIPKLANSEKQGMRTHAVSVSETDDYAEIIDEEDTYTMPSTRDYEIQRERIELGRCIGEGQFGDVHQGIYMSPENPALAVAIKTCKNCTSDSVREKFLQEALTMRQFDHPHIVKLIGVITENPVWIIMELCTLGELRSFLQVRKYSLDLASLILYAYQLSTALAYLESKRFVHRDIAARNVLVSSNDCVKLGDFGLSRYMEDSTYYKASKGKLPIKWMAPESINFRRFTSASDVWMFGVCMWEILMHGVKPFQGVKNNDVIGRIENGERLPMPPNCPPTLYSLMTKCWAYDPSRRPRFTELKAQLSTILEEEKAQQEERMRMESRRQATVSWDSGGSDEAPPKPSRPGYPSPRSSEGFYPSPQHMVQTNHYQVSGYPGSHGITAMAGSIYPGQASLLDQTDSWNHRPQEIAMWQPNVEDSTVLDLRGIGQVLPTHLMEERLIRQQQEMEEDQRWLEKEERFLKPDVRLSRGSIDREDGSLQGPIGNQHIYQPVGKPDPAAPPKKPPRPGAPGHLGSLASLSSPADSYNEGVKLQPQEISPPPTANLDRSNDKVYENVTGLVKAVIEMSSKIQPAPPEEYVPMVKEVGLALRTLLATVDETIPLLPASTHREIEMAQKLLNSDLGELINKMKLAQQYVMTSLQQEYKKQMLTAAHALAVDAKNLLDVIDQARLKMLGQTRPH
Sequence of Follistatin (Homo sapiens) (P19883 whole entry, looked up): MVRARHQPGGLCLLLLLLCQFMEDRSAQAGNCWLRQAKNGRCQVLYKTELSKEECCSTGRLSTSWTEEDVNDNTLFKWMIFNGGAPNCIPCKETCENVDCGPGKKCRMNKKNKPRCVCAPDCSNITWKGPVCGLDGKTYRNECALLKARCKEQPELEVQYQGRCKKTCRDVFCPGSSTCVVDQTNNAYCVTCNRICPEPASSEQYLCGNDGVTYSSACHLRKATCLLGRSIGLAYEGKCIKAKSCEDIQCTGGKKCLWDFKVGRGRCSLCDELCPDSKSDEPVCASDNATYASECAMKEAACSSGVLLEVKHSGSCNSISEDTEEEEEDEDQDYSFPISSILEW
Sequence of Fibroblast growth factor 2 (Homo sapiens) (P09038 whole entry, looked up): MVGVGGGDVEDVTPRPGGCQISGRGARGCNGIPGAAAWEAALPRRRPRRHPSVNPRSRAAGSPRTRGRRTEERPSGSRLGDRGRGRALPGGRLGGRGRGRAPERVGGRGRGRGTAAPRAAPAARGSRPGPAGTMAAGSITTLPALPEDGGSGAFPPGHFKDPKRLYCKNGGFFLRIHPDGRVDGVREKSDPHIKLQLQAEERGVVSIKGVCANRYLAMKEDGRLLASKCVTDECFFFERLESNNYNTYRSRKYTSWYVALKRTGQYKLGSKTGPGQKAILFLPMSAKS

Row | SMILES | composite z-score [1] | composite z-score [2] | composite z-score [3] | composite z-score [4] | composite z-score [5] | composite z-score [6] | z-score [7] | composite z-score (Lefty1) | composite z-score [8] | z-score [9]
1 | CO[C@H]1O[C@H](CO)[C@@H](OC(=O)Nc2cccc(F)c2)[C@H](OC(=O)Nc2ccc3c(c2)OCO3)[C@@H]1OC(=O)Nc1ccc2c(c1)OCO2 | 2.61 | 1.29 | 0.243 | 0.973 | 1.25 | 0.217 | -0.307 | 0.278 | 0.654 | -4.46 (inactive)
2 | COC(=O)c1c2oc(c1C(=O)OC)C(=O)N[C@H](Cc1ccccc1)Cn1cc(nn1)C1(CCCCC1)NC(=O)N[C@H](CO)CC2 | 0.633 | -0.594 | 0.714 | -0.252 | -0.328 | 0.94 | -0.318 | 0.114 | 0.722 | 0.181 (inactive)
3 | Cc1ccc(S[C@]2(C(=O)NCc3ccccc3)CC(=O)N(Cc3ccccc3C(F)(F)F)[C@@H]2c2ccc(CO)cc2I)cc1 | 1.53 | -0.645 | 0.258 | -0.201 | 0.0443 | -0.402 | 1.28 | -1.25 | 0.0776 | -0.913 (inactive)
4 | [N-]=[N+]=NCc1ccccc1[C@H]1OC(c2ccc(OCCCO)cc2)=N[C@@]1(Cc1ccccc1N=[N+]=[N-])C(N)=O | 1.03 | 1.14 | 0.579 | 1.01 | 1.21 | 0.27 | 0.145 | 0.174 | 1.21 | -3.23 (inactive)
5 | CN(C)CCCCCCNC(=O)[C@@H]1C[C@@H]2C(=O)N[C@@H](CCCC[N+](C)(C)C)C(=O)N2[C@@H]1c1cccc(OCCO)c1 | 2.34 | 0.13 | -0.159 | 0.104 | 0.704 | 0.645 | 0.417 | -0.601 | 0.853 | -2.44 (inactive)
6 | NCCCCCCNC(=O)[C@@H]1C[C@@H]2C(=O)NCC(=O)N2[C@@H]1c1cccc(OCCO)c1 | -0.207 | 1.23 | 1.36 | 0.416 | 1.46 | 1.6 | 1.21 | 1.52 | 0.917 | -1.66 (inactive)
7 | COc1ccc([Si](C)(C)[C@H]2[C@H](CC(=O)N3CCC[C@H]3CO)O[C@@]3(C(=O)N(C)c4c(Br)cc(C)cc43)[C@@H]2C)cc1 | 1.15 | 1.22 | 1.44 | 0.74 | 1.59 | 1.86 | -0.0282 | 1.43 | 1.59 | 0.395 (inactive)
8 | COc1ccc(NN2C(C(O)c3ccccc3)C=CC3C(=O)N(C4CCCCC4)C(=O)C32)cc1 (stereo not given) | 0.864 | 1.26 | 0.82 | 0.996 | 0.925 | 0.202 | 0.338 | 0.769 | 1.03 | -0.684 (inactive)
9 | CCCCC(=C=CC[C@@H](O)c1ccc(OCCO)cc1)CCO | 1.83 | 0.407 | 0.814 | 0.0258 | 0.66 | 0.329 | 1.57 | 0.452 | 1.16 | -1.91 (inactive)
10 | CC1CC/C=C\[C@H]2OC34C=CCN(C(C)C)C(=O)[C@H]3N(C(C)CO)C(=O)[C@@H]4C2C(=O)O1 (stereo not given in full) | -0.112 | -0.504 | -0.205 | -1.22 | 0.305 | -0.455 | 0.501 | 0.572 | 0.748 | -0.316 (inactive)
11 | COCCOC(=O)N1C(=O)[C@@]2(c3cc(C#CCC(C(=O)OC)C(=O)OC)ccc31)[C@H](c1ccc(O)cc1)N1[C@H](c3ccccc3)[C@H](c3ccccc3)OC(=O)[C@H]1[C@@H]2C(=O)N1CCc2cc(OC)c(OC)cc2C1 | 2.46 | 1.2 | 0.362 | 0.741 | 1.27 | 1.26 | 0.627 | 0.633 | 0.801 | -1.05 (inactive)
12 | C=CCOC(=O)[C@H]1[C@@H]2C(=O)O[C@@H](c3ccccc3)[C@@H](c3ccccc3)N2[C@@H](c2ccc(OCCOC(=O)[C@@H]3C[C@@H]4C(=O)N[C@@H](Cc5ccccc5)C(=O)N4[C@@H]3c3ccc(O)cc3)cc2)[C@]12C(=O)Nc1ccc(I)cc12 | 1.15 | 1.15 | 0.307 | -0.0558 | 1.4 | 1.25 | -1.28 | 0.924 | 0.0495 | -0.409 (inactive)
13 | COc1ccc(C(=O)Nc2cccc(CN3C(=O)[C@]4(O[C@H](CC(=O)N(CCO)Cc5ccccc5)[C@@H]([Si](C)(C)c5ccc(OC)cc5)[C@@H]4C)c4ccccc43)c2)cc1 | 0.699 | 1.07 | 0.116 | 0.334 | 0.959 | 1.15 | -0.0253 | 0.565 | 0.596 | -0.881 (inactive)
14 | O=C(c1ccccc1)N1Cc2ccccc2C[C@@]2(N=C(c3ccc(OCCCO)cc3)O[C@H]2c2ccccc2)C1=O | 1.89 | 1.21 | 1.18 | 0.826 | 1.44 | 1.44 | -1.85 | 0.984 | -0.17 | -1.29 (inactive)
15 | O=C(N1CCOCC1)[C@]1(CCS(=O)(=O)c2ccccc2)N=C(c2ccc(OCCCO)cc2)O[C@@H]1c1ccccc1 | 2.94 | 1.23 | 0.99 | 0.996 | 1.25 | 0.23 | 1.1 | -0.588 | 1.29 | -1.55 (inactive)
16 | [N-]=[N+]=NCc1ccccc1[C@H]1OC(c2ccc(OCCCO)cc2)=N[C@@]1(CCS(=O)(=O)c1ccccc1)C(=O)NCCN1CCOCC1 | 1.35 | 1.27 | 0.907 | 1.04 | 0.777 | 0.188 | 0.577 | -0.237 | 0.57 | -3.06 (inactive)
17 | C#CCN(C(=O)OC(C)(C)C)[C@H](CO)c1ccccc1 | 0.137 | 0.266 | 0.0987 | -0.0218 | -0.0032 | 0.579 | -0.766 | 0.543 | -0.174 | 0.978 (inactive)
18 | O=C(NCC(F)(F)F)[C@@H]1c2ccccc2C(=O)N(Cc2cc(C(F)(F)F)cc(C(F)(F)F)c2)[C@H]1c1ccc(CO)cc1 | 3.22 | 0.0165 | 0.246 | -0.0773 | 0.647 | 0.295 | 1.89 | -0.26 | -0.352 | 0.839 (inactive)
19 | COc1cc2c(cc1OC)CN(C(=O)[C@@H]1[C@H]3C(=O)O[C@H](c4ccccc4)[C@H](c4ccccc4)N3[C@H](c3ccc(O)cc3)[C@@]13C(=O)Nc1ccc(C#CC4=CCCCC4)cc13)CC2 | 1.76 | 1.19 | 0.453 | 0.863 | 1.08 | 0.493 | -0.637 | 1.46 | 1.06 | -1.33 (inactive)
20 | C=CCC(OC(C)=O)[C@@H]1[C@@H](N(Cc2cccc3ccccc23)C(=O)c2ccc(C)cc2)c2cc(OCCCO)ccc2N1C(=O)Cc1ccc2ccccc2c1 (stereo not given in full) | -0.2 | -0.0179 | 0.358 | 0.535 | 0.142 | -0.0243 | 1.62 | -0.136 | -0.0836 | -0.667 (inactive)
21 | O=C1NC(=O)C2C1C=CC(C(O)c1ccc(F)cc1)N2Nc1ccc(Cl)cc1Cl (stereo not given) | 1.97 | 0.638 | -0.0637 | -0.566 | -0.157 | -0.459 | -0.553 | -0.334 | -0.0287 | -1.32 (inactive)
22 | C[N+](C)(C)CCCC[C@@H]1NC(=O)[C@H]2C[C@@H](C(=O)O)[C@@H](c3ccc(O)cc3)N2C1=O | 1.04 | 0.123 | -0.216 | -0.223 | 0.864 | 0.948 | 1.49 | 0.155 | -0.185 | -1.93 (inactive)
23 | COc1c(C)cc(-c2cc3c(c(CCc4ccccc4)n2)[Si](C(C)C)(C(C)C)O[C@H]3c2ccccc2)cc1C | -0.439 | -0.425 | -0.191 | -0.543 | 0.029 | -0.278 | 0.386 | 0.268 | 0.183 | -0.183 (inactive)
24 | COC(=O)C1=CC(CCCO)=CC(c2ccc(CN3CCCC3)cc2)N(C)C=C1C(=O)OC (stereo not given) | 1.73 | 0.821 | 0.111 | 1.01 | 0.468 | -0.232 | 0.915 | -0.079 | 1.01 | -0.208 (inactive)
25 | CC(C)Cc1ccc(CN2CC[C@@H](NC(=O)c3ccccc3)C2)cc1 | 0.44 | -1.55 | -0.144 | 0.411 | -0.0213 | -0.382 | 1.81 | 0.247 | 0.0191 | 0.525 (inactive)
26 | N#Cc1ccc(NN2C(C(O)c3ccc(B(O)O)cc3)C=CC3CN(c4ccccc4)C(=O)C32)cc1 (stereo not given) | 0.48 | -0.633 | -0.508 | 0.529 | -0.0923 | -0.436 | -0.408 | -0.118 | 0.485 | -1.24 (inactive)
27 | COc1cc(Cc2cc3c(c(-c4ccccc4)n2)[Si](C(C)C)(C(C)C)OC3)cc(OC)c1OC | -0.753 | -1.33 | -0.517 | 0.107 | 0.0972 | 0.542 | 0.489 | -0.194 | 0.712 | -0.111 (inactive)
28 | CCCCCN1CC=CC23O[C@@H]4/C=C\CCCOC(=O)C4[C@H]2C(=O)N(CCO)[C@@H]3C1=O (stereo not given in full) | 2.49 | 0.87 | 1.15 | -0.728 | -0.274 | -0.0388 | -0.953 | 0.126 | 0.759 | -2.06 (inactive)
29 | CC[C@@H]1C=C(C(=O)O)[C@H](c2cccc(Cl)c2)N1S(=O)(=O)c1ccc(C)cc1 | 1.47 | 1.14 | 0.887 | -0.611 | -0.126 | -0.686 | 0.435 | -0.908 | 0.226 | 0.556 (inactive)

Source: PubChem BioAssay
